Bioassay records (PubChem BioAssay)
Compounds with a hit are over-represented: about 2.2% of the library has one in this group of screens.
Abeta yeast res: compounds reversing amyloid beta toxicity in yeast. Potency, µM (doses to about 46.1 µM), usual class: activators. AID 1347071. hit rate 0.063% among 410,000. yeast expressing A-beta42, growth rescue, OD600, 48 h; response scale: 0% DMSO, 100% iron-clioquinol control; note: nearly all actives have a fitted effect of over 55% in size
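Growth rescue measured by 600 nm absorbance after 48 h yeast culture at 30 C with compound. Values normalized between DMSO and an equimolar ferric chloride plus clioquinol control.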
TDP43 rescue: inhibitors of TDP-43 toxicity in yeast; TDP-43 expressing yeast growth rescue, BacTiter-Glo, 24 h; Potency, µM (top dose mostly 46.1 µM), for inactives: top-dose growth rescue (activation), actives largely listed as activators; hit rate 1.8% among 410,000; note: % of control where 0% means no effect; nearly all actives have a fitted effect of over 50% in size
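Galactose-induced TDP-43 yeast, OD600=0.02, compound pinned; 24 hr, 30 deg C; BacTiter-Glo luminescence for growth. Inhibitors of TDP-43 toxicity read as activators.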
aSyn yeast inh: inhibitors of alpha-synuclein toxicity in yeast; Yeast expressing alpha-synuclein, growth rescue, BacTiter-Glo, 24 h; Potency, µM (series often up to 46.1 µM), for inactives: at the highest dose growth rescue (activation), most hits filed as activators; hit rate 0.14% among 370,000; AID 652106; note: % of control where 0% means no effect; nearly all actives have a fitted effect of over 65% in size
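Galactose-induced alpha-syn yeast (OD600=0.02, raffinose-pregrown) + pinned cpd, 24 hr, 30 deg C; growth by BacTiter-Glo luminescence. Growth restoration scores as activation.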
FUS suppressor: rescues growth of FUS-expressing yeast | S. cerevisiae FUS-expressing, growth rescue, OD600, 24 h | Potency, µM (top dose mostly 76.6 µM), hits mostly activators | hit rate 0.24% among 390,000 | AID 1347120;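 note: plate controls were DMSO vehicle for no effect and reference control for full effect; nearly all actives have a fitted effect of over 55% in size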
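S. cerevisiae expressing FUS from galactose induction served as the toxicity model. Growth after 24hr at 30C, read as absorbance at 600 nm, indicates suppression of toxicity; compounds dosed at several concentrations.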
Mito fusion act: mitochondrial division inhibition or fusion activation | S. cerevisiae fusion-defective mutant growth rescue, CellTiterGlo 48 h | Potency, µM (doses to about 46.1 µM), inactives show at the highest dose growth rescue (activation), most hits filed as activators | hit rate 0.23% among 320,000; note: % of control where 0% means no effect; nearly all actives have a fitted effect of over 45% in size
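S. cerevisiae fusion-defective temperature-sensitive mutants (e.g. fzo1-1, mgm1-5) grown 48 h at 37C in YPEG (ethanol/glycerol non-fermentable) medium with 23 nl compound per well; growth rescue read as CellTiterGlo luminescence.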
* = called active by the depositor; ! = not active in a repeat; [ ] = remark or other dose. Calls come from the whole dose curve; as a rule, active = well fitted curve in the direction sought with a large enough effect; inconclusive = small, poorly fitted or top-dose-only effect, or another doubt; inactive = no such curve, though single readings can be large; an effect the other way counts as inactive or inconclusive. Potency is the fitted concentration of half-maximal effect.

Screening Cc1ccccc1C(=O)NNC(=S)NC(=O)c1cccs1 returned Abeta yeast res inactive, TDP43 rescue inconclusive, aSyn yeast inh 3.5µM*, FUS suppressor inactive and Mito fusion act -15%.
For COc1ccc(-n2nc(C(=O)NCC(=O)NCC3COc4ccccc4O3)c3ccccc3c2=O)cc1OC (stereo not given) the results were Abeta yeast res inactive, TDP43 rescue -2%, aSyn yeast inh 0%, FUS suppressor 18µM* and Mito fusion act 3%.
COc1cccc(N2CCN(C(=O)c3cc4c(OC)c(OC)c(OC)cc4[nH]3)CC2)c1 was read as Abeta yeast res inactive, TDP43 rescue 20%, aSyn yeast inh -9%, FUS suppressor inactive and Mito fusion act -7%.
`O=C(N/N=C/c1cc2c3c(c1O)CCCN3CCC2)c1ccccc1O` gave Abeta yeast res inactive, TDP43 rescue -35%, aSyn yeast inh 22µM*, FUS suppressor inactive and Mito fusion act inconclusive.
Screening CCc1nc2ccc(C(=O)N3CCN(c4ccccc4F)CC3)cc2nc1CC returned Abeta yeast res inactive, TDP43 rescue 20µM*!, aSyn yeast inh 1%, FUS suppressor inconclusive and Mito fusion act -1%.
`CCn1c(SCC(=O)Nc2nc(-c3ccc(C)cc3)cs2)nnc1-c1ccccc1` gave Abeta yeast res inactive, TDP43 rescue -3%, aSyn yeast inh -12%, FUS suppressor inactive and Mito fusion act -1%.
`COc1ccc(S[C@]2(C(=O)N3CCN(C(C)=O)CC3)CC(=O)N(C(=O)C3CC3)[C@@H]2c2ccc(OC)cc2)cc1` gave FUS suppressor inactive.
C=Cc1ccc(CC2(C)C(=O)Nc3c(Cl)cccc32)cc1 (stereo not given) was read as Abeta yeast res inactive, TDP43 rescue -37%, aSyn yeast inh 10µM* and FUS suppressor inactive.
For CC1CCCC(C)N1C(=O)CSc1nnc(C2CCCCC2)o1 (stereo not given) the results were Abeta yeast res inactive, TDP43 rescue -9%, aSyn yeast inh -3%, FUS suppressor inactive and Mito fusion act 6.3µM*.
`O=C(CSCc1ccc(F)cc1)Nc1nc2c(s1)CCCC2` gave Abeta yeast res inactive, TDP43 rescue 14µM*, aSyn yeast inh 12%, FUS suppressor inactive and Mito fusion act -12%.
Screening O=C(Nc1cccc(O)c1)c1ccc([N+](=O)[O-])cc1Cl returned Abeta yeast res inactive, TDP43 rescue 12%, aSyn yeast inh -1%, FUS suppressor inactive and Mito fusion act -4%.
Screening CC(C)(C)c1cc(Cl)c(O)c(NC(=S)NC(=O)c2cccnc2)c1 returned Abeta yeast res inconclusive, TDP43 rescue 8.9µM*, aSyn yeast inh 11%, FUS suppressor inactive and Mito fusion act 7%.
`Cc1ccc(-n2nnnc2SCC(=O)NCCc2ccccc2)cc1C` gave Abeta yeast res inactive, TDP43 rescue 22µM* and FUS suppressor inactive.
`CCC(=O)c1ccc(N2CCN(C(=O)c3ccccc3F)CC2)c(F)c1` gave Abeta yeast res inactive, TDP43 rescue inconclusive, aSyn yeast inh 7%, FUS suppressor inactive and Mito fusion act 10µM*.
Screening COC(=O)CCn1nnc(-c2ccc(C)cc2)n1 returned Abeta yeast res inactive, TDP43 rescue -1%, aSyn yeast inh 16%, FUS suppressor inactive and Mito fusion act -1%.
`Cc1cc(OCc2cc(C(=O)NC(C)c3cnn(C)c3)no2)cc(C)c1Cl` (stereo not given) gave Abeta yeast res inactive, TDP43 rescue 32µM*, aSyn yeast inh inconclusive and FUS suppressor inactive.
For CCOc1nc(NCCO)nc(NCCC2=CCCCC2)n1 the results were Abeta yeast res inactive, TDP43 rescue 2%, aSyn yeast inh -1%, FUS suppressor inactive and Mito fusion act -1%.
Screening Cc1cccc2sc(N(Cc3cccnc3)C(=O)CCc3ccccc3)nc12 returned Abeta yeast res inactive, TDP43 rescue inconclusive and FUS suppressor inconclusive.
`CCOC(=O)c1[nH]c2ccc(C(=O)OC)cc2c1C(=O)OCC` gave Abeta yeast res inactive, TDP43 rescue 21%, aSyn yeast inh 8%, FUS suppressor inactive and Mito fusion act 2%.
C=CCn1c(SCc2cccc(C(F)(F)F)c2)nnc1-c1ccc(OC)cc1 was read as FUS suppressor inactive.
For Cc1ccc(-c2nc3sccn3c2Nc2ccc(C)c(C)c2)cc1 the results were Abeta yeast res inactive, TDP43 rescue 12% and FUS suppressor inactive.
O=C(Nc1ccc(Br)cc1)C1CC(c2c(F)cccc2Cl)=NO1 (stereo not given) was read as Abeta yeast res inactive, TDP43 rescue 11µM*, aSyn yeast inh 7%, FUS suppressor inactive and Mito fusion act -4%.
`CCSc1nnc(NC(=O)CSc2nccn2-c2cccc(C)c2C)s1` gave Abeta yeast res inactive, TDP43 rescue 16µM*, aSyn yeast inh 4%, FUS suppressor inactive and Mito fusion act 9%.
For Cc1[nH]nc(Nc2ccc(C(C)C)cc2)c1[N+](=O)[O-] the results were Abeta yeast res inactive, TDP43 rescue 13µM*, aSyn yeast inh -10%, FUS suppressor inactive and Mito fusion act -4%.
Screening CC(C)CN(C(=O)c1ccc(=O)n(C)n1)c1nc2ccccc2s1 returned Abeta yeast res inactive, TDP43 rescue 16µM*, aSyn yeast inh 0%, FUS suppressor inactive and Mito fusion act 1%.
For COc1ccc(CN(CCCN)c2ccc(Br)cn2)cc1 the results were aSyn yeast inh -3%.
CN(C)c1ccc(Nc2nc3ccccc3n3nnnc23)cc1 was read as Abeta yeast res inactive, TDP43 rescue 17% and FUS suppressor inactive.
For CCCC1CCC2(CC1)CCC2OC(=S)Nc1ccccc1C(F)(F)F (stereo not given) the results were FUS suppressor inactive.
Screening O=S(=O)(NCCc1csc(-c2ccc(F)cc2)n1)c1ccc(F)cc1F returned Abeta yeast res inconclusive, TDP43 rescue 2.8µM* and FUS suppressor inactive.
Cc1ccc(Cn2c(Cc3ccccc3)nc3ccccc32)cc1 was read as Abeta yeast res inactive, TDP43 rescue -6%, aSyn yeast inh -13%, FUS suppressor inactive and Mito fusion act -6%.
For CC(C)(C)SCCNC(=O)CN(c1ccc(F)c(Cl)c1)S(C)(=O)=O the results were Abeta yeast res inactive, TDP43 rescue -7%, aSyn yeast inh 9%, FUS suppressor inactive and Mito fusion act 2%.
For O=C(CSCc1ccc(F)cc1)Nc1ccc(F)cc1 the results were Abeta yeast res inactive, TDP43 rescue inconclusive, aSyn yeast inh -9%, FUS suppressor inactive and Mito fusion act 8%.
CCc1ccc(NC(=O)Cn2c(=O)c(CNc3ccccc3)cc3cc(OC)c(OC)cc32)cc1 was read as Abeta yeast res inactive, TDP43 rescue -6% and FUS suppressor inactive.
`Cc1ccccc1NC(=O)CSc1nnc(-c2ccco2)c(-c2ccco2)n1` gave Abeta yeast res inactive, TDP43 rescue 7%, aSyn yeast inh -1%, FUS suppressor inactive and Mito fusion act 1%.
